Measured values as given in the supplement of paper PMC10849652.
Of roughly 8,800 targets only a part is listed; those with a hit were picked by preference. About 0.5% of all pairs of compound and target were hits. A number with no mark means an inactive call.

Experiments:
Test in all cases: log2 fold change, soluble protein after heating vs DMSO (PISA); higher = thermal stabilisation; K562 lysate, 10 uM; active = over 0.2 and 3.5 SD of the protein, either way, in both replicates (recomputed)
[1] = compound: CCCS(=O)(=O)Nc1ccc(F)c(C(=O)c2c[nH]c3ncc(-c4ccc(Cl)cc4)cc23)c1F [vemurafenib]
Procedure, shortened: (§1)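 Quantification was by TMTpro 16plex LC-MS/MS with equalised channel sums, applied to the supernatant after 21,000xg for 90 min. Samples were crude K562 extract at 1 mg/mL protein in PBS pH 7.4 with 1 mM MgCl2, treated with 10 μM compound for 30 min, heated for 3 min across 48°C-58°C, pooled and brought to 0.5% NP-40 at 4°C. Values are log-two fold changes in thermal stability relative to solvent controls, from duplicates.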

[2] = compound: CCCS(=O)(=O)Nc1ccc(F)c(C(=O)c2c[nH]c3ncc(Cl)cc23)c1F
Procedure, shortened: as §1

[3] = compound: CCN(CCCOc1ccc2c(Nc3cc(CC(=O)Nc4cccc(F)c4)[nH]n3)ncnc2c1)CCOP(=O)(O)O [barasertib]
Procedure, shortened: as §1

[4] = compound: CC[C@@H]1C(=O)N(C)c2cnc(Nc3ccc(C(=O)NC4CCN(C)CC4)cc3OC)nc2N1C1CCCC1
Procedure, shortened: as §1

[5] = compound: CC[C@@H]1C(=O)N(C)c2cnc(Nc3ccc(C(=O)N[C@H]4CC[C@H](N5CCN(CC6CC6)CC5)CC4)cc3OC)nc2N1C(C)C [volasertib]
Procedure, shortened: as §1

[6] = compound: CCn1c(C(=O)N(C2CC2)C2CC2)cc2c3c(ncn3C)c(Nc3cc(C)n(C)n3)nc21
Procedure, shortened: as §1

[7] = compound: CCn1cc(-c2ccnc3[nH]c(-c4cccc(CN(C)C)c4)cc23)c(-c2ccc(NC(=O)N(C)C)cc2)n1
Procedure, shortened: as §1

[8] = compound: CN1CCC(CNc2ccc3ncc(-c4cccc(OC(F)(F)F)c4)n3n2)CC1
Procedure, shortened: as §1

[9] = compound: CN1CCN(CCOc2cc(OC3CCOCC3)c3c(Nc4c(Cl)ccc5c4OCO5)ncnc3c2)CC1 [saracatinib]
Procedure, shortened: as §1

[10] = compound: CN1CCN(c2nc(C3=C(c4c[nH]c5ccccc45)C(=O)NC3=O)c3ccccc3n2)CC1 [sotrastaurin]
Procedure, shortened: as §1

Chain of UniProt Q8NHP6 (Q8NHP6 whole entry, looked up): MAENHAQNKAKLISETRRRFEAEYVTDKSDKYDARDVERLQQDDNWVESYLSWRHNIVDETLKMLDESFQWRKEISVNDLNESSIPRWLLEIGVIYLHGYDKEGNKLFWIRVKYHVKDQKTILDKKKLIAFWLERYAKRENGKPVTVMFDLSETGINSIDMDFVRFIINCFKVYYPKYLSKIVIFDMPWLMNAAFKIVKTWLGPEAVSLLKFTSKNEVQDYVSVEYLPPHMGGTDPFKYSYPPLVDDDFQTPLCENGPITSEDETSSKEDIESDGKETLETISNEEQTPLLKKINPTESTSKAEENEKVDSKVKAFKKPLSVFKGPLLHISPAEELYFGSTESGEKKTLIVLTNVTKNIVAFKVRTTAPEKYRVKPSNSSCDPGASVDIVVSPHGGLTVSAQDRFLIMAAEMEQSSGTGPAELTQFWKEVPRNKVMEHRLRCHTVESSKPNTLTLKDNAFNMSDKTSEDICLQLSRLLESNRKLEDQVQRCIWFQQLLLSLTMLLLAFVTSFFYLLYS
Chain of UniProt Q15013 (Q15013 whole entry, looked up): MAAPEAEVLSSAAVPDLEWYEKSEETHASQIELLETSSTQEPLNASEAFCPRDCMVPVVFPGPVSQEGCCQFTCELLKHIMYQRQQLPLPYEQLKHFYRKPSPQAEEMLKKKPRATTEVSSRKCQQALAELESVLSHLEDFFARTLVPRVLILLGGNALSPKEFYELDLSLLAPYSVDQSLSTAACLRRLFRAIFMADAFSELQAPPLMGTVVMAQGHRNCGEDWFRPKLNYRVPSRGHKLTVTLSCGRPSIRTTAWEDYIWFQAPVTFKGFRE
Chain of UniProt O00522 (O00522 whole entry, looked up): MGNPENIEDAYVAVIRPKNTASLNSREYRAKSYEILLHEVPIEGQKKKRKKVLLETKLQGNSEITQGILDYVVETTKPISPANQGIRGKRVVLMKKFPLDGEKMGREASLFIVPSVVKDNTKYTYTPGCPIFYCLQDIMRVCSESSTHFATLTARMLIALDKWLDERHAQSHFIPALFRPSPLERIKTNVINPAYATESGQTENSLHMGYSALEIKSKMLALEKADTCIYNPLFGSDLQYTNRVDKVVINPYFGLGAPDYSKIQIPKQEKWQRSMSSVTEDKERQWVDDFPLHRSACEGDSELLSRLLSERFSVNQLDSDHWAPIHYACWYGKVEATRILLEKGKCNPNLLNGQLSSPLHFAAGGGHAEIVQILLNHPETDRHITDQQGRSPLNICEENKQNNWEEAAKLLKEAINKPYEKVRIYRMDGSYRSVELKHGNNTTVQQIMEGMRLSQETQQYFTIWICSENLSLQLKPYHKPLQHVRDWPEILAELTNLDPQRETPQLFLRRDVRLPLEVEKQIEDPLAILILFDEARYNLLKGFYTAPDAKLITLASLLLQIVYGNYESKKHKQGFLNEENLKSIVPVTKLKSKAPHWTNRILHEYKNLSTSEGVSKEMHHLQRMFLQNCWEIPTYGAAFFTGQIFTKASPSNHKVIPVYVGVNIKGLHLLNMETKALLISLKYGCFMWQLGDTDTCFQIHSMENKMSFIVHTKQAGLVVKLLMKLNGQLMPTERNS
Chain of UniProt Q8IW41 (Q8IW41 whole entry, looked up): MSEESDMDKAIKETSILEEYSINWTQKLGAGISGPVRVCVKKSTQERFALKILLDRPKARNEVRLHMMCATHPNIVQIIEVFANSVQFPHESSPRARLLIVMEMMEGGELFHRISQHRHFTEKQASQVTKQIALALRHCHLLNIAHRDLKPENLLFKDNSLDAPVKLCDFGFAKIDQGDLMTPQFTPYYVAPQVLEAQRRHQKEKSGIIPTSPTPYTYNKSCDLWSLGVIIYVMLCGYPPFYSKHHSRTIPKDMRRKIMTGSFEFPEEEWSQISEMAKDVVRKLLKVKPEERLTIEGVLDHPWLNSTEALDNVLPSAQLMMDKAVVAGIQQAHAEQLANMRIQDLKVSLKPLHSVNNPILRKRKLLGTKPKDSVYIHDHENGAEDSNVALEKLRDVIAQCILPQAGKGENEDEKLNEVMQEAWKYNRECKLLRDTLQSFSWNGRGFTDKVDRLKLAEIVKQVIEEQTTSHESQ
Chain of UniProt P28482 (P28482 whole entry, looked up): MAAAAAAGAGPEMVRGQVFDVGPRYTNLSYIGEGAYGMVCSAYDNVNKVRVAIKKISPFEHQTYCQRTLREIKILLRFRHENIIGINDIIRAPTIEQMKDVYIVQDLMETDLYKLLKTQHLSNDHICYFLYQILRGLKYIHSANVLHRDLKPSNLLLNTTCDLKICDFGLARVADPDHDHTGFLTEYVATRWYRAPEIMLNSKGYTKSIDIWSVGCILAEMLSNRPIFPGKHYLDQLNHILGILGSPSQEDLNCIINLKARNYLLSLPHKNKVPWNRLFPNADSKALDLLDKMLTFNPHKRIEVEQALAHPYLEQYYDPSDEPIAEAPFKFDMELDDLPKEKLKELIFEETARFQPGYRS
Chain of UniProt Q12851 (Q12851 whole entry, looked up): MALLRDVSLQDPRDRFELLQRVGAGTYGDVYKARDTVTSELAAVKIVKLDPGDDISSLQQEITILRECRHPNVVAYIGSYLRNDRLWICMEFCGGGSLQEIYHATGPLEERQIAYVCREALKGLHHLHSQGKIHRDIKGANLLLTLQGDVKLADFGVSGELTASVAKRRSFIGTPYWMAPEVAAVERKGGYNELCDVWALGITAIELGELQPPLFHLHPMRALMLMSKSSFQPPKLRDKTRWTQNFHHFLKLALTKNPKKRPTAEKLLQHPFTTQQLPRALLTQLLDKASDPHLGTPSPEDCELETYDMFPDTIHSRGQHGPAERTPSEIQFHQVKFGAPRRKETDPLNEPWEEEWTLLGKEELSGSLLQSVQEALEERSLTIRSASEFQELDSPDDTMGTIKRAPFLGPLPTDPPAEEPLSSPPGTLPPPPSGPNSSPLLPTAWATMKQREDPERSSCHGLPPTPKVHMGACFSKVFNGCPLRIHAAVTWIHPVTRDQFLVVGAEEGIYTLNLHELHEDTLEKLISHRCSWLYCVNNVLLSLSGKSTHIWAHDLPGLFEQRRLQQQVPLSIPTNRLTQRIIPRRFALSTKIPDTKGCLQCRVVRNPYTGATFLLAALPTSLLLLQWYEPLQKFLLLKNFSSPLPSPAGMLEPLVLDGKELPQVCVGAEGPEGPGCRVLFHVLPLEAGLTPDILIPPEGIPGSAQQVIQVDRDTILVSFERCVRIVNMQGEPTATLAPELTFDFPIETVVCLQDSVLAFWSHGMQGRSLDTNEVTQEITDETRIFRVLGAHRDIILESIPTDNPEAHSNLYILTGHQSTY
Chain of UniProt Q8N5J2 (Q8N5J2 whole entry, looked up): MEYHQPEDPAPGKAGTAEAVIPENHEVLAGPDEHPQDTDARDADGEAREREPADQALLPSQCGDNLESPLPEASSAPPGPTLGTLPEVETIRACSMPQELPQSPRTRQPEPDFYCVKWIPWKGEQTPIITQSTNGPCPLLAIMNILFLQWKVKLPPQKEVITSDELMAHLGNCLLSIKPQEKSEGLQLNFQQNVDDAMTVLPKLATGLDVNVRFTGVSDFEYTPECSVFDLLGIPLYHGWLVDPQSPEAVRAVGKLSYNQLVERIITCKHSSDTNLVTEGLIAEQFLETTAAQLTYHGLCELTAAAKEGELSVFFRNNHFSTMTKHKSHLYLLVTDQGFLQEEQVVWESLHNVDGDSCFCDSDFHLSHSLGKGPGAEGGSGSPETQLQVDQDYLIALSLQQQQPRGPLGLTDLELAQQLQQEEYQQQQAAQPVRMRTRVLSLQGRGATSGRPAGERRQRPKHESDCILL
Chain of UniProt Q6ZWT7 (Q6ZWT7 whole entry, looked up): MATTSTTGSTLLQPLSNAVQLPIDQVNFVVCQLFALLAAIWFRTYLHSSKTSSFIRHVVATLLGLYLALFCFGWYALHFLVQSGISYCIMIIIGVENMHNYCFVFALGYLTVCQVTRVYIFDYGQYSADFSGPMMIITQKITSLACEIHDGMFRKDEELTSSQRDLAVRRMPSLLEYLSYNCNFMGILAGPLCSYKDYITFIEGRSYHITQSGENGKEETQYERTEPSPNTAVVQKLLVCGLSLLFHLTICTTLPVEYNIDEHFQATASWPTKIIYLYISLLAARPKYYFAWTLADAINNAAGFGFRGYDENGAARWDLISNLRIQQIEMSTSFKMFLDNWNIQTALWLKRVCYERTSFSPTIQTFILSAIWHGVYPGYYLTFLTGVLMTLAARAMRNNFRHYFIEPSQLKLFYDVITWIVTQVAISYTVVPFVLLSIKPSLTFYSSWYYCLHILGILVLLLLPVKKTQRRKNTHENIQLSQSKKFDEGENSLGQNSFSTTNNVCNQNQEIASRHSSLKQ
Chain of UniProt O00629 (O00629 whole entry, looked up): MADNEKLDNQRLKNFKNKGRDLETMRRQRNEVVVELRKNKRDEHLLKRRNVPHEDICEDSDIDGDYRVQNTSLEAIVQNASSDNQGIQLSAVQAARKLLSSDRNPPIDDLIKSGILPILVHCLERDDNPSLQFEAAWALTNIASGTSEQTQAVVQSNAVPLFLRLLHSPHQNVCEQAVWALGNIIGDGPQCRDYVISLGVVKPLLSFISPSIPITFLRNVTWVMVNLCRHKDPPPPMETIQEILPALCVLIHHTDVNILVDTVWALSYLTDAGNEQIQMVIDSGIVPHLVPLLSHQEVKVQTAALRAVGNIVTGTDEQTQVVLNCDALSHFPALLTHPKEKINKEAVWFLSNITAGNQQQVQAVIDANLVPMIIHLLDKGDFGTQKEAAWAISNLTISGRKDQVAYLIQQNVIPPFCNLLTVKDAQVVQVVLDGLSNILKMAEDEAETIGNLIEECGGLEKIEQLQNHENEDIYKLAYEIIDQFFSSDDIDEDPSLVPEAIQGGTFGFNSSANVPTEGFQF
Chain of UniProt Q9H8H3 (Q9H8H3 whole entry, looked up): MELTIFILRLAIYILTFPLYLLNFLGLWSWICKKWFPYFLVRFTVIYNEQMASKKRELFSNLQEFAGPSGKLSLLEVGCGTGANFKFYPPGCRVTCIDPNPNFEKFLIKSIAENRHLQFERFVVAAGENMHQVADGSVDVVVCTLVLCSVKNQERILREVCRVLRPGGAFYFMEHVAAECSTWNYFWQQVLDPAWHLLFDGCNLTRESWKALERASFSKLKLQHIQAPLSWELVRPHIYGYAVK

Target | log2 fold change [1] | log2 fold change [2] | log2 fold change [3] | log2 fold change [4] | log2 fold change [5] | log2 fold change [6] | log2 fold change [7] | log2 fold change [8] | log2 fold change [9] | log2 fold change [10]
MED10 (UniProt Q9BTT4) | 0.037 | 0 | 0.08 | 0.133 | 0.066 | -0.009 | 0.107 | -0.059 | 0.077 | -0.015
MIPEP (UniProt Q99797) | -0.026 | 0.004 | 0.006 | -0.053 | -0.029 | 0.029 | -0.05 | -0.015 | 0.001 | -0.042
LRCH3 (UniProt Q96II8) | -0.009 | -0.01 | 0.03 | -0.051 | -0.058 | -0.022 | 0.022 | -0.031 | 0.004 | -0.047
MAP2K5 (UniProt Q13163) | 0.207 | 0.302 | 0.019 | -0.148 | -0.311 | -0.144 | 0.15 | -0.029 | -0.079 | 0.014
LRIF1 (UniProt Q5T3J3) | 0.213 | -0.005 | – | -0.009 | 0.042 | 0.006 | 0.105 | 0.044 | 0.046 | 0.001
METTL7A (UniProt Q9H8H3) | -0.08 | 0.056 | -0.123 | -0.022 | 0.226 | -0.018 | 0.014 | 0.081 | -0.028 | -0.028
MINDY1 isoform 3 (UniProt Q8N5J2) | -0.049 | -0.26 | -0.201 | 0.059 | -0.041 | -0.106 | – | – | 0.076 | 0.074
KRAS (UniProt P01116) | 0.061 | 0.019 | – | 0.019 | 0.063 | -0.053 | -0.278 (active) | 0.06 | 0.066 | 0.012
LPIN1 isoform 7 (UniProt Q14693) | -0.057 | 0.065 | 0.1 | -0.057 | -0.002 | -0.003 | -0.052 | -0.05 | 0.024 | 0.028
MAPK1 (UniProt P28482) | -0.022 | -0.072 | -0.015 | -0.013 | -0.009 | 0.004 | 0.004 | -0.023 | 0.002 | -0.007
LARS (UniProt Q9P2J5) | -0.005 | 0.006 | 0.006 | -0.069 | -0.063 | 0.045 | 0.008 | -0.058 | -0.023 | -0.002
KPNA4 (UniProt O00629) | -0.003 | 0.017 | -0.089 | 0.048 | 0.026 | -0.022 | -0.318 (active) | 0.103 | -0.032 | 0.03
MDM1 (UniProt Q8TC05) | 0.024 | 0.053 | – | -0.05 | 0.024 | 0.075 | -1.5 (active) | 0.512 (active) | 0.013 | –
METTL2A (UniProt Q96IZ6) | 0.073 | 0.058 | 0.023 | -0.046 | -0.015 | -0.011 | 0.06 | -0.113 | -0.004 | 0.011
MAP4K2 (UniProt Q12851) | 0.198 | -0.038 | 0.009 | -0.009 | -0.035 | -0.023 | -0.317 | 0.105 | 0.005 | 0.053
MBOAT2 (UniProt Q6ZWT7) | 0.02 | -0.01 | 0.121 | 0.159 | -0.103 | -0.015 | -0.251 | 0.026 | 0.045 | 0.284
MARCHF6 (UniProt O60337) | 0.043 | 0.052 | 0.233 | 0.038 | 0.078 | – | -0.023 | 0.013 | -0.13 | 0.034
MGST1 (UniProt P10620) | 0.015 | 0.018 | 0.027 | 0.097 | 0.07 | -0.036 | 0.279 (active) | -0.069 | 0.068 | -0.013
KSR1 (UniProt Q8IVT5) | 0.021 | 0.049 | -0.022 | -0.009 | 0.016 | 0.009 | 0.187 | -0.056 | -0.003 | -0.065
MAP4K5 (UniProt Q9Y4K4) | 0.185 | -0.011 | 0.23 | – | -0.069 | 0.014 | 0 | -0.007 | 0.01 | –
MRPL35 (UniProt Q9NZE8) | 0.091 | -0.001 | 0.021 | – | 0.013 | 0.005 | -0.124 | -0.011 | 0.04 | -0.019
MAD2L1BP isoform 3 (UniProt Q15013) | 0.003 | 0.009 | 0.054 | -0.076 | -0.042 | 0.022 | 0 | 0.03 | 0.021 | 0.01
KIFC1 (UniProt Q9BW19) | -0.008 | 0.037 | 0.002 | 0.006 | -0.084 | -0.031 | -0.045 | -0.031 | 0.021 | 0.071
MANEA (UniProt Q5SRI9) | 0.035 | -0.019 | -0.071 | -0.001 | -0.084 | 0.005 | -0.627 (active) | 0.254 | -0.059 | -0.019
LRPPRC (UniProt P42704) | 0.032 | 0.024 | 0.101 | -0.141 | -0.072 | 0.076 | 0.033 | -0.087 | 0.045 | 0.005
MCMBP isoform 2 (UniProt Q9BTE3) | -0.039 | 0.081 | -0.096 | 0.059 | -0.004 | 0.047 | – | – | -0.036 | -0.015
MOSPD2 (UniProt Q8NHP6) | 0.003 | 0.008 | -0.007 | 0.158 | -0.014 | 0.039 | -0.054 | 0.004 | 0.043 | 0.076
KRIT1 (UniProt O00522) | -0.084 | 0.051 | -0.084 | -0.009 | 0.036 | -0.052 | – | – | -0.103 | 0.049
MAPKAPK5 (UniProt Q8IW41) | -0.111 | -0.11 | -0.013 | -0.009 | -0.052 | 0.031 | 0.017 | -0.02 | -0.009 | -0.068
